In PubChem BioAssay AID485317 (Broad Institute, 2010):
Among all 290,000 compounds or so, about 11,000 (3.8%) were called active. The sample holds actives, similar compounds and a random draw of the others, so the mix is not that of the screen. A number with no mark means an inactive call.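 Rule for the calls: active = mean replicate inhibition above about 79%, with every replicate also reaching it (limit read from the data); inconclusive = only one of the two criteria met; inactive = mean below limit and not every replicate reaching it.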

Molecular target: FAD-linked sulfhydryl oxidase ALR (Homo sapiens) (UniProt P55789)
Assay: ALR-catalysed DTT oxidation blockers – biochemical, H2O2 detection, HRP-luminol luminescence, single point, primary screen (AID 485317)
Conditions: purified ALR, active compounds read high, concentration not given here

FAD-linked sulfhydryl oxidase ALR (Homo sapiens), sequence (P55789 whole entry, looked up): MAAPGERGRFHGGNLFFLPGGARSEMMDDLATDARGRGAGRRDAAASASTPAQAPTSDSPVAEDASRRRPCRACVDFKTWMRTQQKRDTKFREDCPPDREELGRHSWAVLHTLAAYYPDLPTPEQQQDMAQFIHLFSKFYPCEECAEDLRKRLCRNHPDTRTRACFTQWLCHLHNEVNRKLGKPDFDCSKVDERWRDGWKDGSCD

| SMILES | inhibition |
| --- | --- |
| CC1(c2ccccc2)NC(=O)N(CC(=O)N2CC(=O)Nc3ccccc32)C1=O (stereo not drawn) | -7.27% |
| CN(C)CCCNC(=O)c1ccc2[nH]c3ccccc3c2c1 | -6.4% |
| CCN1C(=O)c2cccc3c(N)ccc1c23 | 99.2% (active) |
| CCCOC(=O)Nc1sc2c(c1C(=O)OCC)CCC2 | 46.6% |
| CC(C)CN(C(=O)CSc1ncnc2sccc12)C1CCS(=O)(=O)C1 (stereo not drawn) | 5.3% |
| CCC(c1nnc(SCC(=O)NNC(=O)c2ccccc2)n1Cc1ccccc1)N(C)C (stereo not drawn) | -1.21% |
| CCc1c(O)nc(SCC(=O)Nc2ccccc2)n(C(C)CC)c1=O (stereo not drawn) | 98.8% (active) |
| COc1ccc(N2CCN(C(=O)CNC(=O)c3ccc(Br)o3)CC2)cc1 | 94% (active) |
| COC(=O)c1c(NC(=O)C2CC(C)=C(C)CC2C(=O)O)sc2c1CCCCC2 (stereo not drawn) | 94.2% (active) |
| O=C(O)c1ccccc1C(=O)Nc1nc(-c2ccccc2)cs1 | -5.73% |
| CSc1nnc(-c2ccncc2)n1CCCN1CCCC1=O | 98.1% (active) |
| O=C(OCC(=O)N1CCCCC1)c1ccc(OC(F)(F)F)cc1 | -5.55% |
| Cc1ccc(NNC(=O)c2cccs2)cc1Cl | 2.62% |
| C/C=C/c1ccc(OCC(=O)NNC(=O)CN(C)S(=O)(=O)c2ccc(C)cc2)c(OC)c1 | -17.6% |
| Cc1cc(N2CCN(c3ccccc3)CC2)nc(N2CCOCC2)n1 | 98.9% (active) |
| CCN1C(=O)[C@@H]2[C@@H](c3ccc(-c4cccc(Cl)c4)cc3)N3CCC[C@@]3(C(=O)OC)[C@@H]2C1=O | -0.179% |
| COc1ccc(-c2onc3ccc(C(C)=O)cc23)cc1 | -6.5% |
| O=C(c1cc(-c2ccc(O)cc2)on1)N1CCCc2ccccc21 | 98.8% (active) |
| Cc1cc(C(=O)COC(=O)CNC(=O)c2ccc(F)cc2)c(C)n1Cc1ccco1 | -2.4% |
| COC(=O)c1ccccc1NC(=S)NC(=O)c1ccccc1F | 97.1% (active) |
| COc1ccccc1-c1nnc2n1N=C(c1ccc(OC(F)F)c(OCC3CC3)c1)CS2 | 0.875% |
| CC(NCC(=O)Nc1ccccc1C(=O)NC1CC1)c1ccccc1Cl (stereo not drawn) | -6.65% |
| Cc1ccc(OCc2cc(C(=O)N(C)CCn3ccnc3C)no2)cc1C | -0.532% |
| Cc1cc(-c2n[nH]c(=S)n2/N=C/c2ccco2)n[nH]1 | -0.903% |

| SMILES | inhibition |
| --- | --- |
| COc1cc(/C=C/C(=O)Nc2ccc(OC)c(S(=O)(=O)N3CCOCC3)c2)ccc1OCC#N | -4.4% |
| CCOc1ccc(/C=N/NC(=O)CSc2ccccn2)cc1O | 98.9% (active) |
| O=C(Nc1ccc(C(=O)N2CCOCC2)cc1)Nc1cccc(C(F)(F)F)c1 | -2.29% |
| COc1ccccc1C(=O)NCCC(=O)N(C)Cc1cccnc1 | -1.19% |
| CCCCN1C(=O)C(=O)N(CC(=O)Nc2cccc(C(C)=O)c2)C1=O | 1.6% |
| COc1cc(N=Cc2c(O)c3ccccc3oc2=O)c(OC)cc1Cl | -4.24% |
| O=C(NCCS(=O)(=O)N1CCN(c2ccc(F)cc2)CC1)c1ccc2c(c1)OCO2 | 1.71% |
| CCOC(=O)N1CCN(C(=S)Nc2ccc(C)cc2C)CC1 | -22.4% |
| CCN(CC)CCCNC(=O)COc1ccc2oc3c(c2c1)CCCC3 | 83.3% (active) |
| Cc1ccc(OCc2n[nH]c(=S)n2-c2ccc(C)cc2)cc1 | 47.3% |
| C=C1CCC(N(O)c2cc(C)on2)C(=C)CCC2C1CC2(C)C (stereo not drawn) | 4.12% |
| Cc1ccc(N2C(=O)CC(Sc3ncn[nH]3)C2=O)cc1 (stereo not drawn) | 45.4% |
| CCCc1cc(=O)[nH]c(SCC(=O)c2c(N)n(CC(C)C)c(=O)n(C)c2=O)n1 | -1.46% |
| CCN(CCCNC(=O)c1ccc2c(c1)NC(=O)CN2C)c1cccc(C)c1 | 94.3% (active) |
| CC(C)Nc1nnc(SCC(=O)/C=C2\N(C)c3ccccc3C2(C)C)s1 | -3.17% |
| CCOC(=O)c1sc(N)c(C#N)c1COC(=O)C1=COCCO1 | -1.4% |
| COC(=O)c1nc(NC(=O)c2ccc(Cl)cc2)n[nH]1 | -3.46% |
| Cc1cc(C)c(C#N)c(SCC(=O)Nc2ccccc2)n1 | -3.28% |
| O=C(CN1C(=O)NC2(CCCC2)C1=O)Nc1cc(C(F)(F)F)ccc1N1CCOCC1 | -1.5% |
| O=C(c1cc(-c2ccc(Cl)s2)nc2ccccc12)N1CCOCC1 | -1.66% |
| CC(=O)Nc1ccc(S(=O)(=O)NCCC(=O)N2CCN(c3ccccc3Cl)CC2)cc1 | 0.296% |
| CCc1ccc2c(c1)C1(NN=C(c3ccccc3)S1)C(=O)N2 (stereo not drawn) | 33.8% |
| CC(C)CN(C(=O)CSc1nncn1C)C1CCS(=O)(=O)C1 (stereo not drawn) | 0.148% |
| COc1ccc(C2CC(c3cccs3)=NN2c2ccccc2)cc1 (stereo not drawn) | 97.6% (active) |

| SMILES | inhibition |
| --- | --- |
| COc1cc(/C=N\Nc2nc(-c3cccs3)c(NC(C)=O)s2)ccc1O | 98.9% (active) |
| NS(=O)(=O)c1ccc(NC(=O)COC(=O)c2c3c(nc4ccccc24)/C(=C\c2ccc4c(c2)OCO4)CCC3)cc1 | -36% |
| NS(=O)(=O)c1cccc(NC(=O)COC(=O)c2cc([N+](=O)[O-])ccc2N2CCCC2)c1 | -0.799% |
| NC(=O)Nc1ccc(C(=O)OCC(=O)NC2CCCc3ccccc32)cc1 (stereo not drawn) | -2.38% |
| Nc1ccc(-c2nnc(-c3ccccc3)o2)cc1 | 36.1% |
| Cc1nc(-c2ccc(F)cc2)c(CC(=O)Nc2cc(S(=O)(=O)N3CCCCC3)ccc2C)s1 | -9.47% |
| COC(=O)/C=C\C(=O)Nc1cccc([N+](=O)[O-])c1 | 97.8% (active) |
| O=C(COC(=O)c1ccco1)Nc1ccc(Cl)cn1 | -2.69% |
| CCn1c(COc2ccccc2)nnc1SCC(=O)Nc1ccc2c(c1)OCCO2 | -3.91% |
| CCOc1ccc(-c2nc(C)sc2CC(=O)O)cc1 | -6.6% |
| Cc1ccc2nnn(Cc3cccc(C(C)(C)C)c3O)c2c1 | 14.7% |
| CCCN(CC1CC1)C(=S)NC(=O)c1ccccc1Br | -2.06% |
| O=C(Nc1ccccc1Cl)Nn1cnnc1 | -11.5% |
| O=C(Nc1ccc2nc3n(c(=O)c2c1)CCCC3)c1ccc(Cl)nc1 | 0.685% |
| COc1ccc(C(=O)NCC2CCCCC2)cc1S(=O)(=O)N1CCCC1 | -2.78% |
| O=C(CCNC(=O)c1ccccc1Cl)NN=Cc1ccco1 | -3.45% |
| Cc1cc(NC(=O)CSCc2nc(-c3cccc(Cl)c3)oc2C)no1 | 96.6% (active) |
| Cc1ccc(CC(=O)Nc2ccc(S(=O)(=O)N3CCOCC3)cc2)cc1C | -2.53% |
| COC(=O)CN1C(=S)N(c2ccccc2)C(=O)C1CC(=O)Nc1ccc(Cl)cc1 (stereo not drawn) | 1.89% |
| O=C(CSC1CC(=O)N(CCc2ccccc2)C1=O)Nc1ccc(Cl)cc1 (stereo not drawn) | 93.5% (active) |
| O=C(Nn1cnnc1)c1ccc([N+](=O)[O-])cc1 | -3.87% |
| Cc1cccc(NS(=O)(=O)c2ccc(C)c(C(=O)NCc3cccnc3)c2)c1 | -5.85% |
| Nc1ccc(-c2sc(N)nc2-c2ccccc2)cc1 | 99% (active) |
| CC(C)(C)n1nc(Cc2cccc3ccccc23)c(C#N)c1N | -16.1% |

| SMILES | inhibition |
| --- | --- |
| Cc1cc(OCC(=O)N(C)c2c(N)n(Cc3ccccc3)c(=O)[nH]c2=O)c(C(C)C)cc1Cl | -4.09% |
| Cc1cccc(N2C(=O)SC(SC(=Nc3ccccc3)Nc3ccccc3)C2=O)c1 (stereo not drawn) | 0.802% |
| CCOC(=O)Cc1csc(NC(=O)CSc2ccc(Br)cc2)n1 | -32.4% |
| Cc1cccc(-c2oc3ccc(-c4ccc5c(c4)OCO5)cc3c2C#Cc2cncn2C)c1 | -9.37% |
| COc1ccccc1OCc1nc2ccccc2s1 | 2.66% |
| O=C(O)c1ccc2c(c1)C(=O)N(c1ccc(/C=C/C(=O)c3ccccc3)cc1)C2=O | 50.4% |
| O=S(=O)(c1cccc(-c2cn3ccccc3n2)c1)N1CCCC1 | 0.842% |
| O=C(Nc1cccc(S(=O)(=O)N2CCCC2)c1)c1cncc(Br)c1 | -0.493% |
| C=CCn1c(SCC(=O)CC(=O)OCC)nc2cc(C(=O)N3CCC(C(N)=O)CC3)ccc2c1=O | 26.8% |
| CC(=O)O[C@H]1CC[C@@]2(C)[C@@H](CC[C@@H]3[C@@H]2CC[C@]2(C)[C@@H](C(C)(C)O)C[C@@H]32)C1 | -2.24% |
| O=C(O)c1ccc(Cn2c(=S)[nH]c3cc(Cl)ccc3c2=O)cc1 | 94.9% (active) |
| O=C(C1CCN(Cc2ccc(Cl)cc2)CC1)N1CCN(Cc2ccc3c(c2)OCO3)CC1 | -2.64% |
| O=C(CSc1nc2nccnc2c(=O)n1Cc1cccs1)Nc1ccccc1F | 98.7% (active) |
| CN(C)CCN(C(=O)CN1C(=O)c2ccccc2C1=O)c1nc2cc3c(cc2s1)OCCO3 | -1.15% |
| O=c1nc(N/N=C/c2ccco2)cn[nH]1 | -0.901% |
| O=C(O)c1cccc(S(=O)(=O)N2CC=C(c3ccccc3)CC2)c1 | 3.35% |
| CC(C)CC1(C)NC(=O)N(CC(=O)Nc2ccc3c(c2)OCCO3)C1=O (stereo not drawn) | 4.51% |
| CC(C)(C)C(=O)CN1C2=NCCN2c2ccccc21 | 93.6% (active) |
| CCOC(=O)N1CCN(CC(=O)Nc2cc(C)nn2-c2nc3ccccc3s2)CC1 | 7.49% |
| COc1cccc(CC(=O)OCC(=O)NCc2ccc3c(c2)OCO3)c1 | -0.907% |
| Cc1ccc2c(c1)C1CN(C)CCC1N2S(=O)(=O)c1cccc(F)c1 (stereo not drawn) | 22.1% |
